The values that follow come from PMC7862700, “An all-to-all approach to the identification of sequence-specific readers for epigenetic DNA modifications on cytosine”.

Common to all, as to assay: DAPPL (digital affinity profiling via proximity ligation, sequencing); 10 mM Tris-HCl pH 7.5, 50 mM NaCl, 1 mM DTT, 4% glycerol, room temperature, 30 min; GST-TFs on glutathione beads, 16-mer random dsDNA library, 0.1% formaldehyde crosslink after washing; high values mean tight binding
Details in all cases: protein: recombinant; tags: N-terminal GST; dsDNA, one strand shown

One assay addresses T1, ELK4 (Homo sapiens, UniProt P28324-2 1-405).
T1 sequence: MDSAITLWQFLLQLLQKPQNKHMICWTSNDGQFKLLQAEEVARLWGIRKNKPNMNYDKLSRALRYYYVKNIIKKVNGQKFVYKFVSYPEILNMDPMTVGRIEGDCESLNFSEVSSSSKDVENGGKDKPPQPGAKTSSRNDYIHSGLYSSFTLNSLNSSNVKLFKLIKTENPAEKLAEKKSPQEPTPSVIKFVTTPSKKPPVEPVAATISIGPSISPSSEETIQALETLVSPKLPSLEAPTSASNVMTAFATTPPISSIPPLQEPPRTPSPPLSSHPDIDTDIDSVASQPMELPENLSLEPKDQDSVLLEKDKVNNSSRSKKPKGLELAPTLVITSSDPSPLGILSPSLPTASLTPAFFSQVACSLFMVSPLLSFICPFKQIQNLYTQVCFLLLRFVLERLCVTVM
Summed up: (§1)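 Human transcription factors carrying a GST fusion were produced in yeast, bound to glutathione beads, tagged with DNA barcodes and pooled together with a tag-only sample. Each pool was held with 200 nmole of a random double-stranded 16-mer DNA library in Tris/NaCl/DTT/glycerol buffer for 30 min at room temperature, then washed, crosslinked in 0.1% formaldehyde, proximity-ligated with BsaI/T4 ligase (1 h, 37 °C), PCR-amplified and sequenced on an Illumina NextSeq500. Binding signal is the read frequency of each hexamer for a given factor divided by its frequency in the tag-only sample.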

In the next assay the target is T2, ELK1 (Homo sapiens, UniProt P19419 1-428).
T2 sequence: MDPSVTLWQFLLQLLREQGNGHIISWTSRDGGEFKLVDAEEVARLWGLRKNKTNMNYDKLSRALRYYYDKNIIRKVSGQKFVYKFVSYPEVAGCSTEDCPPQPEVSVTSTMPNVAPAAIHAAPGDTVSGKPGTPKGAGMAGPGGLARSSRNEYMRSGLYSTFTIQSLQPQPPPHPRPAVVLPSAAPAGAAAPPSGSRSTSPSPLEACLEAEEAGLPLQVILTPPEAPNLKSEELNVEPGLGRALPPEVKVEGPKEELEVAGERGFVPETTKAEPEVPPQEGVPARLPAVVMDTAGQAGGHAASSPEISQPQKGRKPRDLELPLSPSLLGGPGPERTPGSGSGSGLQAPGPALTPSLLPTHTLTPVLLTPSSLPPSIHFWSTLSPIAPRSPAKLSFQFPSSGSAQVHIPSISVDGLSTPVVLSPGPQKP
The procedure, abridged:
as §1

A further assay deals with T3, ERG (Homo sapiens, UniProt P11308 1-479).
T3 sequence: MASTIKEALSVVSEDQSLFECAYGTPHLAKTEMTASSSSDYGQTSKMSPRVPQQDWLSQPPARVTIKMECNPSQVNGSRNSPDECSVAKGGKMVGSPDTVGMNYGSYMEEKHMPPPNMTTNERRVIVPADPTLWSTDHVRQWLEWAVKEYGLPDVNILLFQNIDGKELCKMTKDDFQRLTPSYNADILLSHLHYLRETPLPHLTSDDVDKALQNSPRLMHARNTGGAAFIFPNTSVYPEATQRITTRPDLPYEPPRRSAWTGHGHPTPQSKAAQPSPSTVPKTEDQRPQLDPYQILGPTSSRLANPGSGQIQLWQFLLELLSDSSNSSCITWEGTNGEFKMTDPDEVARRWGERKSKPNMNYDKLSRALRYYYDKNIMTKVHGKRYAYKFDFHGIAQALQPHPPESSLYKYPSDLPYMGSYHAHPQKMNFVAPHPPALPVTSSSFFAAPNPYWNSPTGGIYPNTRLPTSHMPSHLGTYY
The procedure, abridged:
as §1

Another assay concerns the target T4, ELK3 (Homo sapiens, UniProt P41970 1-407).
T4 sequence: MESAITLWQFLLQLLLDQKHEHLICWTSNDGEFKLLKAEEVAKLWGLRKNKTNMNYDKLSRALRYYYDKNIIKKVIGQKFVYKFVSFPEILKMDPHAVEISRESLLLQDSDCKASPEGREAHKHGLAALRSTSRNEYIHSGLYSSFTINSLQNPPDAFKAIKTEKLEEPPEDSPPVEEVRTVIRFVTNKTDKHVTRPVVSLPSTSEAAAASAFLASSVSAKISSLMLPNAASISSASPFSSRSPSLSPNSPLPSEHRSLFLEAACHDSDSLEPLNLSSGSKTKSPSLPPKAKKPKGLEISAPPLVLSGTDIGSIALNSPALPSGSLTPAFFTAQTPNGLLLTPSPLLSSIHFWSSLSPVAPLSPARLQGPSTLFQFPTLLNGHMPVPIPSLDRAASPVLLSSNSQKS
The procedure, abridged:
as §1

In a further assay the target is T5, ETV2 (Homo sapiens, UniProt O00321 1-342).
T5 sequence: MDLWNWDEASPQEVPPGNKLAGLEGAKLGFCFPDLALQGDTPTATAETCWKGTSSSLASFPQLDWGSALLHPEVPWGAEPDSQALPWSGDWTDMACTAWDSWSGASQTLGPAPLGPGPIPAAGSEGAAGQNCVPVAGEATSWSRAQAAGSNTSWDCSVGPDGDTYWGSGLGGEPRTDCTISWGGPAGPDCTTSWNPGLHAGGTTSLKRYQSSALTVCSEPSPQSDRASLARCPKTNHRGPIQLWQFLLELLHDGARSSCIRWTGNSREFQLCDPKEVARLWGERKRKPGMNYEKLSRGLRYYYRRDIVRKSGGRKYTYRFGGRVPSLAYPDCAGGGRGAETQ
Summed up:
as §1

For the next assay, the target named is T6, ELF3 (Homo sapiens, UniProt P78545 1-371).
T6 sequence: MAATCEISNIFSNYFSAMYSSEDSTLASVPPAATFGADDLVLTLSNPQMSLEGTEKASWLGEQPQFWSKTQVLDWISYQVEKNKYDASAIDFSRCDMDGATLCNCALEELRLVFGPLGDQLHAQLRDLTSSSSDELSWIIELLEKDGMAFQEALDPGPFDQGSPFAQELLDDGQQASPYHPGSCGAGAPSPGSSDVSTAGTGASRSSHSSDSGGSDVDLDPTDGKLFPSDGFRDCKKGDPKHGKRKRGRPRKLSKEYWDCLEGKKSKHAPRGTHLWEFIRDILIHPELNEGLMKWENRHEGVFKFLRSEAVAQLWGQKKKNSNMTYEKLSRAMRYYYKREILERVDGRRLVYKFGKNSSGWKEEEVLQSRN
Summed up:
as §1

The next assay deals with CRX (Homo sapiens, UniProt O43186 1-299). The procedure, abridged: as §1
Sequence of CRX (O43186 whole entry): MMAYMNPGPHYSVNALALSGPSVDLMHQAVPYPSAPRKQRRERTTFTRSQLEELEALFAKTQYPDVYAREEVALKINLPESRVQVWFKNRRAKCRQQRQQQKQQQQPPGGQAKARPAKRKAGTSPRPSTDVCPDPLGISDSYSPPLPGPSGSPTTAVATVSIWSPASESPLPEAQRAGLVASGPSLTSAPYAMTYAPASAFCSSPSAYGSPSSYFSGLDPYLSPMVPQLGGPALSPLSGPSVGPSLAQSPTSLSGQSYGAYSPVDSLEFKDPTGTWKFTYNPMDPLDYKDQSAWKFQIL
For a further assay, the target named is T7, ERF (Homo sapiens, UniProt P50548 1-548).
T7 sequence: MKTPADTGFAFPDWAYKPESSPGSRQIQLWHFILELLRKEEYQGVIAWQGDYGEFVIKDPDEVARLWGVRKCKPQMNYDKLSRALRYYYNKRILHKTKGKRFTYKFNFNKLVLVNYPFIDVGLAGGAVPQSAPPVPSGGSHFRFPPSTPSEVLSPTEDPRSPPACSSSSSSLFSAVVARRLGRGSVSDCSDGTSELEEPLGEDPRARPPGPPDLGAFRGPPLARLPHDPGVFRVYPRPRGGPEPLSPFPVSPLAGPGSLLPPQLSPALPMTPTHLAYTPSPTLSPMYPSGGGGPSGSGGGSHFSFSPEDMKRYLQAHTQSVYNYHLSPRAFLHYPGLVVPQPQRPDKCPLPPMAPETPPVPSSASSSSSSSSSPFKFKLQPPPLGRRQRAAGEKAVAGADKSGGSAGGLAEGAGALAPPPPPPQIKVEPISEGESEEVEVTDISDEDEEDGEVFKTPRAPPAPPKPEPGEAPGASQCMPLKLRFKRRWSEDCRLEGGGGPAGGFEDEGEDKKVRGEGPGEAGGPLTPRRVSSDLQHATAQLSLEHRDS
Summed up: as §1

Regarding GTGGTC, in the assay with ELK4, the binding signal was 1.06 fold enrichment (6-mer frequency, TF over GST control).

Consider GTGTTA, for which the binding signal was 1.02 fold enrichment (6-mer frequency, TF over GST control) with ELK1; 1.01 fold enrichment (6-mer frequency, TF over GST control) with ERG; 1.02 fold enrichment (6-mer frequency, TF over GST control) in the assay with ELK3; 1.04 fold enrichment (6-mer frequency, TF over GST control) with ELK4; 1.01 fold enrichment (6-mer frequency, TF over GST control) with ETV2; 1.15 fold enrichment (6-mer frequency, TF over GST control) in the assay with ELF3. The binding signal was 1.11 fold enrichment (6-mer frequency, TF over GST control) with CRX and 1.06 fold enrichment (6-mer frequency, TF over GST control) in the assay with ERF.
